Reference: PubChem BioAssay (Tox21)
Unmarked numbers belong to inactive results. Inconclusive results are not listed. A call without a number means that no potency is given here. Activity calls are given as the source filed them. Unless noted, calls follow the shape of the dose curve; as a rule, active = well fitted curve in the direction sought with a large enough effect in the repeat runs; inconclusive = weak or mixed curves; inactive = no such curve, though single readings can be large; an effect the other way counts as inactive or inconclusive.

Experiments:
[1] = qHTS assay to identify small molecule antagonists of the estrogen receptor alpha (ER-alpha) signaling pathway using the BG1 cell line in the presence of 0.1 nM 17-beta-estradiol - cell viability counter screen (AID 1259241); also: nearly all actives have a fitted effect of over 40% in size
Summary of the method: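 Measures cytotoxicity alongside the ER-alpha antagonist readout: VM7Luc4E2 cells, charcoal-stripped serum, 0.1 nM 17beta-estradiol final, 22 hr compound incubation at 37C, CellTiter-Fluor fluorescence.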

[2] = qHTS assay to identify small molecule antagonists of the androgen receptor (AR) signaling pathway using the MDA cell line in the presence of 0.5 nM R1881 - cell viability counter screen (AID 1259242); also: nearly all actives have a fitted effect of over 45% in size
Summary of the method: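 Fluorescence from CellTiter-Fluor, which reports protease activity of live cells, was read 30 min after reagent addition to MDA-kb2 cells that had been incubated 16 hr with compound and 0.5 nM R1881.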

[3] = biological target: Estrogen receptor (Homo sapiens) (UniProt P03372); assay: qHTS assay to identify small molecule antagonists of the estrogen receptor alpha (ER-alpha) signaling pathway using the BG1 cell line in the presence of 0.1 nM 17-beta-estradiol (AID 1259244); also: nearly all actives have a fitted effect of over 50% in size
Sequence of Estrogen receptor (Homo sapiens) (P03372 whole entry, looked up): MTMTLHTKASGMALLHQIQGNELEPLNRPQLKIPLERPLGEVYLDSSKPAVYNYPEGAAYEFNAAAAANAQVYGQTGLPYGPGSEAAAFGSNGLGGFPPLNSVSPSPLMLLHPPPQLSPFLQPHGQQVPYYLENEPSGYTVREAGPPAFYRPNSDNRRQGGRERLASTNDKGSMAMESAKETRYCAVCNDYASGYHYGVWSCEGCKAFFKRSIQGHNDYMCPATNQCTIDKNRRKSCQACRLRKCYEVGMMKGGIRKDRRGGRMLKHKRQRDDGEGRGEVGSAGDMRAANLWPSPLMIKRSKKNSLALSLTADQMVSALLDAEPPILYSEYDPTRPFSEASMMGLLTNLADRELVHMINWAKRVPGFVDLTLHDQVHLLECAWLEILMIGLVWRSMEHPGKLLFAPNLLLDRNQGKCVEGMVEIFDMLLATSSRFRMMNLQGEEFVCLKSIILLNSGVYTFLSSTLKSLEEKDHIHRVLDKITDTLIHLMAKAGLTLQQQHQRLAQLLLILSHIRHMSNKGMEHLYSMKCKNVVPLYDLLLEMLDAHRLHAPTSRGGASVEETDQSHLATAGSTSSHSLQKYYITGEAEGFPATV
Summary of the method: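 Quantitative high-throughput screen in VM7Luc4E2 cells: compound plus 0.1 nM E2 (final), 22 h, 37C, 5% CO2; ONE-Glo added, 30 min room temperature, luminescence measured.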

[4] = qHTS assay to identify small molecule HDAC inhibitors (AID 1259364); also: top concentration of the series differs between compounds; nearly all actives have a fitted effect of over 45% in size
Summary of the method: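 Endogenous HDAC class I/II activity was measured in wild-type HCT-116 cells by HDAC-Glo luminescence after 2 h compound treatment.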

[5] = qHTS assay to identify small molecule HDAC inhibitors - cell viability counter screen (AID 1259365); also: series mostly up to about 92 µM; nearly all actives have a fitted effect of over 50% in size
Summary of the method: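 Following a 2hr exposure of overnight-plated wild-type HCT-116 cells to DMSO-delivered compounds, CellTiter-Glo was added and luminescence recorded after 30min at room temperature.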

[6] = qHTS assay to identify small molecule agonists of the sonic hedgehog signaling (Shh) pathway - cell viability counter screen (AID 1259366); also: nearly all actives have a fitted effect of over 50% in size
Summary of the method: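 After a 4hr attachment at 37C, NIH/3T3 cells bearing an integrated Gli1-driven luciferase reporter were dosed with compounds. Treatment lasted 24hr, with the final hour including CellTiter-Fluor for a fluorescence viability measurement.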

[7] = qHTS assay to identify small molecule antagonists of the sonic hedgehog signaling (Shh) pathway - cell viability counter screen (AID 1259367); also: nearly all actives have a fitted effect of over 55% in size
Summary of the method: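 NIH/3T3-derived Gli1-Luc reporter cells (2,000 per well) rested 4 hr at 37 C, then received DMSO compounds plus conditioned medium. After 23 hr of treatment, CellTiter-Fluor was added for 1 hr at 37C and fluorescence read.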

[8] = qHTS assay to identify small molecule agonists of the sonic hedgehog signaling (Shh) pathway (AID 1259368; calls by dose curve;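 also: NIH/3T3-derived 3T3Gli1-Luc cells carrying a stable Gli1-driven firefly luciferase reporter; series mostly up to about 92 µM; nearly all actives have a fitted effect of over 15% in size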)
Summary of the method: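 Luminescent signal was taken as a measure of Gli1-controlled luciferase expression in stably transfected NIH/3T3-derived cells that had been treated for 24 hr with compounds delivered in DMSO.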

[9] = qHTS assay to identify small molecule antagonists of the sonic hedgehog signaling (Shh) pathway (AID 1259369; calls by dose curve; also: nearly all actives have a fitted effect of over 45% in size; also: potency is read from the fitted curve at half-maximal effect)
Summary of the method: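 Screening used 3T3Gli1-Luc cells at 2,000 per well, compounds delivered in DMSO, and conditioned medium as agonist stimulus; plates incubated 24hr at 37 C and 5% CO2 before a 30min luciferase step.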

[10] = qHTS assay to identify small molecule agonists of the androgen receptor (AR) signaling pathway in the presence of an antagonist - cell viability counter screen (AID 1259379);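 also: MDA-kb2 human breast cancer cells carrying an MMTV luciferase reporter; series mostly up to about 92 µM; nearly all actives have a fitted effect of over 25% in size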
Summary of the method: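 In MDA-kb2 cells (human breast carcinoma, MMTV-luciferase), compounds at 15 concentrations plus 3.0uM nilutamide; 16 hr, 37C, 0% CO2; CellTiter-Fluor fluorescence read for viability.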

[11] = qHTS assay to identify small molecule agonists of the estrogen receptor beta (ER-beta) signaling pathway - cell viability counter screen (AID 1259380); also: nearly all actives have a fitted effect of over 30% in size
Summary of the method: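 Viability of ER-beta-UAS-bla HEK293T cells was determined by CellTiter-Glo luminescence following 16 hr treatment with test compounds at 37C.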

[12] = qHTS assay to identify small molecule antagonists of the estrogen receptor beta (ER-beta) signaling pathway - cell viability counter screen (AID 1259382); also: series mostly up to about 92 µM; nearly all actives have a fitted effect of over 55% in size
Summary of the method: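 Tox21 10K library tested in qHTS format on ER-beta-bla HEK293T cells stimulated with 1nM E2; 16 hr treatment at 37C. Same-well CellTiter-Glo luminescence served as the cell viability measure.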

[13] = biological target: Estrogen receptor (Homo sapiens) (UniProt P03372); assay: qHTS assay to identify small molecule agonists of the estrogen receptor alpha (ER-alpha) signaling pathway in the presence of an antagonist (AID 1259383; calls by dose curve; also: top concentration of the series differs between compounds; nearly all actives have a fitted effect of over 15% in size)
Summary of the method: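 In VM7Luc4E2 cells, 4,000 per well, compounds at 15 concentrations were co-incubated 22hr at 37C with 10.0nM final ICI-182,780. Luminescence from the stably transfected 4×ERE-luciferase reporter was recorded 30min after ONE-Glo addition.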

[14] = qHTS assay to identify small molecule agonists or antagonists of the thyroid stimulating hormone receptor (TSHR) signaling pathway - wild type cell line counter screen (AID 1259384; calls by dose curve)
Summary of the method: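 Wild-type HEK293 cells were plated 18 h at 37 C/5% CO2, pin-dosed with compound plus Ro20-1724 medium, held 30 min at room temperature, then given cAMP-d2 and anti-cAMP-cryptate; fluorescence was read after 1 h. Fifteen concentrations, triplicate.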

[15] = biological target: Thyrotropin receptor (Homo sapiens) (UniProt P16473); assay: qHTS assay to identify small molecule antagonists of the thyroid stimulating hormone receptor (TSHR) signaling pathway (AID 1259385; calls by dose curve; also: nearly all actives have a fitted effect of over 20% in size; also: potency is read from the fitted curve at half-maximal effect)
Sequence of Thyrotropin receptor (Homo sapiens) (P16473 whole entry, looked up): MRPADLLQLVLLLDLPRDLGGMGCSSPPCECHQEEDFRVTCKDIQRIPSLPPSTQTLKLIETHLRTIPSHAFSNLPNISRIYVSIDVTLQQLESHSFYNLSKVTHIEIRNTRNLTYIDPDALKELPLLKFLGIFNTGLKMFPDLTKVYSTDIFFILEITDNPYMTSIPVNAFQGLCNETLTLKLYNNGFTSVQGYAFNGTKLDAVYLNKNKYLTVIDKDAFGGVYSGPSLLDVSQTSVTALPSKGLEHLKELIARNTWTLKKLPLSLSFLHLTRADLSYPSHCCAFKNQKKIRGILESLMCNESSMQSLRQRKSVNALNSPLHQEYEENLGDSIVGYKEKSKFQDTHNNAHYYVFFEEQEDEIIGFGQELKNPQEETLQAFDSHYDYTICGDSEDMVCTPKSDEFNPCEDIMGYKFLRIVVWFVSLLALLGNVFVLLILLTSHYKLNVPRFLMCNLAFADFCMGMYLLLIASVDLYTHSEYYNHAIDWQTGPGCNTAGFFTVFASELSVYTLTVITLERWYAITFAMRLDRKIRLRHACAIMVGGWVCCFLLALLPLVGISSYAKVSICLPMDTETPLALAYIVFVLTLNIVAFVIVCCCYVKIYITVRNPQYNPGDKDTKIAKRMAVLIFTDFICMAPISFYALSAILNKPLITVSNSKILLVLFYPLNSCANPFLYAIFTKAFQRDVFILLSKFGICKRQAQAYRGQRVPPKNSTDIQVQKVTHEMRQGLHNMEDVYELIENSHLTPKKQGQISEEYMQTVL
Summary of the method: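 TSHR-HEK293 cells were plated and held 18 h at 37C/5% CO2, then given compound plus Ro20-1724 and stimulated with TSH at 1.5 ng/mL final. After 30 min at room temperature, cAMP was detected with cAMP-d2/anti-cAMP-cryptate (1 h) by fluorescence.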

[16] = biological target: Estrogen receptor beta (Homo sapiens) (UniProt Q92731); assay: qHTS assay to identify small molecule antagonists of the estrogen receptor beta (ER-beta) signaling pathway (AID 1259378; active = well fitted inhibition curve with a large enough effect in the signal ratio in the repeat runs, not every such curve was filed as active; the % refers to the signal ratio)
Sequence of Estrogen receptor beta (Homo sapiens) (Q92731 whole entry, looked up): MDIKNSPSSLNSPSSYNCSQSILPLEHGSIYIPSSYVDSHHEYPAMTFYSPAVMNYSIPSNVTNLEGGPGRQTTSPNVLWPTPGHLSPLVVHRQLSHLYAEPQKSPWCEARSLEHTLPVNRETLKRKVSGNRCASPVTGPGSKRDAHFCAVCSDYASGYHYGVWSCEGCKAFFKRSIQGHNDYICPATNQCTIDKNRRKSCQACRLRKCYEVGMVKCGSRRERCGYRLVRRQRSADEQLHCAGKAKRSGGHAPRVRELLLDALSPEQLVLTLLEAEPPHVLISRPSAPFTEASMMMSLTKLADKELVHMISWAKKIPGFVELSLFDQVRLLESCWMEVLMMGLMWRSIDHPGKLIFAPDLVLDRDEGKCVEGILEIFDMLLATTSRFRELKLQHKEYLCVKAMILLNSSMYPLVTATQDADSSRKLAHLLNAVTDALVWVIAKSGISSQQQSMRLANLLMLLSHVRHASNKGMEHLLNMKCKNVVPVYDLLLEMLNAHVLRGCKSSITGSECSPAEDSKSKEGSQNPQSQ
Summary of the method: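 ER-beta-UAS-bla HEK293T (GripTite) cells in 2% charcoal-stripped FBS medium were preincubated 6 hr at 37C, dosed with compound, then stimulated with 1 nM E2 (final) for 16 hr; beta-lactamase reporter read by B/G FRET fluorescence after 2 hr substrate loading.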

[17] = biological target: Estrogen receptor beta (Homo sapiens) (UniProt Q92731); assay: qHTS assay to identify small molecule agonists of the estrogen receptor beta (ER-beta) signaling pathway (AID 1259377; active = well fitted activation curve with a large enough effect in the signal ratio in the repeat runs, not every such curve was filed as active; the % refers to the signal ratio)
Summary of the method: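 In HEK293T cells bearing a UAS-beta-lactamase reporter under ER-beta control, DMSO-delivered compounds were incubated for 16 hr at 37C. Activity was detected as fluorescence 2 hours after LiveBLAzer B/G FRET substrate addition.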

| SMILES | outcome [1] | outcome [2] | Potency [3] | Potency [4] | outcome [5] | Potency [6] | Potency [7] | outcome [8] | Potency [9] | Potency [10] | Potency [11] | Potency [12] | Potency [13] | Potency [14] | Potency [15] | Potency [16] | outcome [17] |
| --- | --- | --- | --- | --- | --- | --- | --- | --- | --- | --- | --- | --- | --- | --- | --- | --- | --- |
| C[N+](C)=CCl | inactive | inactive | inactive | inactive | inactive | inactive | inactive | inactive | inactive | inactive | inactive | inactive | inactive | inactive | inactive | – | – |
| CCOC(=O)CP(=O)(OCC)OCC | inactive | inactive | inactive | inactive | inactive | inactive | inactive | inactive | inactive | inactive | inactive | inactive | inactive | inactive | inactive | inactive | – |
| C[N+](=O)[O-] | inactive | inactive | inactive | inactive | inactive | inactive | inactive | inactive | inactive | inactive | inactive | inactive | inactive | inactive | – | – | – |
| CCCSC(=O)Cl | inactive | inactive | inactive | inactive | inactive | inactive | inactive | – | inactive | inactive | inactive | inactive | inactive | inactive | inactive | inactive | – |
| Cc1coc2c1CCC(C)C2 (configuration not stated) | inactive | inactive | inactive | inactive | inactive | inactive | inactive | – | inactive | inactive | inactive | inactive | inactive | inactive | inactive | inactive | inactive |
| CCCCP(CCCC)CCCC | inactive | inactive | inactive | inactive | inactive | inactive | inactive | inactive | – | inactive | – | inactive | inactive | – | inactive | inactive | – |
| O=[N+]([O-])c1ccc2c3c(cccc13)CC2 | inactive | inactive | inactive | inactive | inactive | inactive | inactive | inactive | 21.7 µM (active) | inactive | inactive | inactive | inactive | – | inactive | inactive | – |
| COP(=S)(OC)Oc1c(Cl)cc(C)cc1Cl | inactive | inactive | inactive | inactive | inactive | inactive | inactive | inactive | inactive | inactive | inactive | inactive | inactive | – | 54.5 µM (active) | inactive | – |
| CCOc1nc(C(Cl)(Cl)Cl)ns1 | inactive | inactive | inactive | inactive | inactive | inactive | inactive | – | inactive | inactive | – | inactive | inactive | inactive | inactive | inactive | inactive |
| Cc1cccc(C#N)c1 | inactive | inactive | inactive | inactive | inactive | inactive | inactive | inactive | inactive | inactive | – | inactive | inactive | – | inactive | inactive | – |
| O=S(=O)(O)C(F)(F)C(F)(F)C(F)(F)C(F)(F)C(F)(F)C(F)(F)F | inactive | inactive | inactive | inactive | inactive | inactive | inactive | inactive | inactive | inactive | inactive | inactive | inactive | inactive | inactive | – | – |
| O=C1CN2CCOC2(c2ccccc2Cl)c2cc(Cl)ccc2N1 (configuration not stated) | inactive | inactive | inactive | inactive | inactive | inactive | inactive | inactive | inactive | inactive | inactive | inactive | inactive | – | inactive | – | – |
| COc1cc(OC)nc(NC(=O)NS(=O)(=O)c2ncccc2OCC(F)(F)F)n1 | inactive | inactive | inactive | inactive | inactive | inactive | inactive | inactive | inactive | inactive | – | inactive | inactive | inactive | inactive | inactive | – |
| CCCCOC(=O)[C@@H](C)Oc1ccc(Oc2ccc(C#N)cc2F)cc1 | inactive | inactive | inactive | inactive | inactive | inactive | inactive | inactive | – | inactive | inactive | inactive | inactive | inactive | – | inactive | inactive |
